# Laboratory results published in PubChem BioAssay (NCATS).
# “And” between values parts separate entries of the source, which are not always exact repeats. Equal values may be shown once. Results filed as inconclusive are left out. Where a call stands in place of a potency, no number is given. The source made the active and inactive calls. Unless noted, calls follow the shape of the dose curve; as a rule, active = well fitted curve in the direction sought with a large enough effect; inconclusive = small, poorly fitted or top-dose-only effect, or another doubt; inactive = no such curve, though single readings can be large; an effect the other way counts as inactive or inconclusive.
# What was measured:
# [1] = target: 3',5'-cyclic-AMP phosphodiesterase 4B (Homo sapiens) (UniProt Q07343); assay: qHTS Assay for Inhibitors of PDE-IV (AID 607; active = well fitted activation curve with a large enough effect in the main read-out, with a control signal flat, not every such curve was filed as active); settings: HEK293 ACTOne CNG channel cells, membrane potential fluorescence; series mostly up to 22.9 µM
# 3',5'-cyclic-AMP phosphodiesterase 4B (Homo sapiens), sequence (Q07343 whole entry, looked up): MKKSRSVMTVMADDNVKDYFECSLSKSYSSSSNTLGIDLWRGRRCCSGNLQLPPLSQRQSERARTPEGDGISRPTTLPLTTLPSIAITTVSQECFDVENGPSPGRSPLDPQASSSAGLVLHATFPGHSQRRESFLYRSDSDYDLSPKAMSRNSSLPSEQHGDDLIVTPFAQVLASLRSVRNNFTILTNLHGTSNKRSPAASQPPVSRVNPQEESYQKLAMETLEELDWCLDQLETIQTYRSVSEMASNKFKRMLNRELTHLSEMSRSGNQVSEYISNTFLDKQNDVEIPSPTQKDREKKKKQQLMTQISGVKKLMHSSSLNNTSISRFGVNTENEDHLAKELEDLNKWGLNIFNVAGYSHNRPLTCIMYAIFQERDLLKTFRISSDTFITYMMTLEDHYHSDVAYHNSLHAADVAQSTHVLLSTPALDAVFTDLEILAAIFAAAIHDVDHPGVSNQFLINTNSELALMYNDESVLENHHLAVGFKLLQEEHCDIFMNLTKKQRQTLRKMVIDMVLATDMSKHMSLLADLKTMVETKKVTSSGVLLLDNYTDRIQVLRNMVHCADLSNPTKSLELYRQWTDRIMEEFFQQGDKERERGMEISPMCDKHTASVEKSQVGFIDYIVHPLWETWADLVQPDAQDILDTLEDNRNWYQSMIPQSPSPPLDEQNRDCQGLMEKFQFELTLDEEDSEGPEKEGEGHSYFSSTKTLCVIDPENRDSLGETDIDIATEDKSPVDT
# How it was run: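 Live HEK293 cells with a modified cyclic nucleotide-gated (CNG) channel report intracellular cAMP via membrane-potential dye fluorescence (ex 535/em 590 nm). Endogenous PDE-IV was targeted. Compounds were tested at up to 22.9 uM final; RO 20-1724 100 uM served as control.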
# [2] = target: Cytochrome P450 3A4 (Homo sapiens) (UniProt P08684); assay: qHTS Assay for Inhibitors and Substrates of Cytochrome P450 3A4 (AID 884); settings: recombinant CYP3A4, Luciferin-PPXE luminescence; series mostly up to 57.1 µM; also: nearly all actives have a fitted effect of over 50% in size; also: potency is read from the fitted curve at half-maximal effect
# Cytochrome P450 3A4 (Homo sapiens), sequence (P08684 whole entry, looked up): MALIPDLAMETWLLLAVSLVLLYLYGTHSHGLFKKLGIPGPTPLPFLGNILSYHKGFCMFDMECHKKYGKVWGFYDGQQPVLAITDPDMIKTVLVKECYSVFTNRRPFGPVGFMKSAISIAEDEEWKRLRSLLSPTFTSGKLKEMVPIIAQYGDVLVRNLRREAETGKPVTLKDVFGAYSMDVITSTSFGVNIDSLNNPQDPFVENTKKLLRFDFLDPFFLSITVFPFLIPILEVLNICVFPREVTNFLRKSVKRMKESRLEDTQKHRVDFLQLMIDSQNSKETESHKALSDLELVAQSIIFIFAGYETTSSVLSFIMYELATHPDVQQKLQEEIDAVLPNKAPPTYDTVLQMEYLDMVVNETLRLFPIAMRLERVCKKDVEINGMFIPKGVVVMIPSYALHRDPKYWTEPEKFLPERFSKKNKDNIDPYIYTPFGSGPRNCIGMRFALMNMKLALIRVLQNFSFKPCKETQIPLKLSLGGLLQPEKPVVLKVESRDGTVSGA
# How it was run: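 20 nM human CYP3A4 with 25 uM Luciferin-PPXE (at KM) in 200 mM KPO4, preincubated 10 min with compound; NADPH regeneration started a 60 min RT reaction. Luciferin detected by luminescence, normalized to 57 uM ketoconazole as full inhibition.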
# [3] = target: Cytochrome P450 3A4 (Homo sapiens) (UniProt P08684); assay: qHTS Assay for Activators of Cytochrome P450 3A4 (AID 885); settings: recombinant CYP3A4, Luciferin-PPXE luminescence, 60 min; series mostly up to 57.1 µM; also: nearly all actives have a fitted effect of over 65% in size
# How it was run: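 Quantitative HTS format: compounds preincubated with 20nM human CYP3A4 and Luciferin-PPXE substrate at KM, reaction started by NADPH regeneration, stopped after 60 min, luciferase luminescence read 20 min later.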
# [4] = target: Cytochrome P450 2C9 (Homo sapiens) (UniProt P11712); assay: qHTS Assay for Inhibitors and Substrates of Cytochrome P450 2C9 (AID 883); settings: recombinant CYP2C9, luciferin-H luminescence, 60 min; series mostly up to 57.1 µM; also: nearly all actives have a fitted effect of over 60% in size; also: potency is read from the fitted curve at half-maximal effect
# Cytochrome P450 2C9 (Homo sapiens), sequence (P11712 whole entry, looked up): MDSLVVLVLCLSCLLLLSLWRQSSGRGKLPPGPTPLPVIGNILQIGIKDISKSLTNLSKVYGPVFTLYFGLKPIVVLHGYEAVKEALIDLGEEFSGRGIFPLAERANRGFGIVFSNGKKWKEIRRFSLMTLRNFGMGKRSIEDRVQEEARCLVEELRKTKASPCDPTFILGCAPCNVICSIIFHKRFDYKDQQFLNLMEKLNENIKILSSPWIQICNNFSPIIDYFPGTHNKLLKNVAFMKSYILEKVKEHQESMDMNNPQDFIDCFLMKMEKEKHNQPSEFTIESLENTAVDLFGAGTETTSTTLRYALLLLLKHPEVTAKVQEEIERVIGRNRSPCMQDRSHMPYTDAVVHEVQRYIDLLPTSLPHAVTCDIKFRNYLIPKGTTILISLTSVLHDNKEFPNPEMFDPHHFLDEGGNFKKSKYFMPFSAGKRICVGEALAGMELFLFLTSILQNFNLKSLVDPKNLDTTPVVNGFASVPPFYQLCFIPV
# How it was run: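 Human CYP2C9 (10nM) with Luciferin-H at 100uM (its KM) in 25mM KPO4; compound preincubated 10 min at 37C, then NADPH regeneration for 60 min at 37C. Luciferin read by luminescence after detection reagent; normalized to 57uM sulphaphenazole as full inhibition.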
# [5] = target: Cytochrome P450 2D6 (Homo sapiens) (UniProt P10635); assay: qHTS Assay for Inhibitors and Substrates of Cytochrome P450 2D6 (AID 891); settings: recombinant CYP2D6, luciferin-ME EGE luminescence; series mostly up to 57.1 µM; also: nearly all actives have a fitted effect of over 60% in size; also: potency is read from the fitted curve at half-maximal effect
# Cytochrome P450 2D6 (Homo sapiens), sequence (P10635 whole entry, looked up): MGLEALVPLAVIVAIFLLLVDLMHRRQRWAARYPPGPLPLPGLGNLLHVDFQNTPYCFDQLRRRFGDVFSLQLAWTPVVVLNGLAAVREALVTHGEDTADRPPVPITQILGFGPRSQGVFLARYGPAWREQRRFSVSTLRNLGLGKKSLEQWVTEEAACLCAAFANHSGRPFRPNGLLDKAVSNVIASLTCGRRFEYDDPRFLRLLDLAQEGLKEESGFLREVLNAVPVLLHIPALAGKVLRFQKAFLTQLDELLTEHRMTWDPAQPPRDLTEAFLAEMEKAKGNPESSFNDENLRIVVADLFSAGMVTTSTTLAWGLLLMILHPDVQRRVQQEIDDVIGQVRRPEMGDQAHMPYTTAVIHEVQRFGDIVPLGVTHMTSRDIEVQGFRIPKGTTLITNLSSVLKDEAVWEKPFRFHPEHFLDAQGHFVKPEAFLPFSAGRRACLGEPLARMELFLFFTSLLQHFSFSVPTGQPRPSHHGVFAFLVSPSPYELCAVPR
# How it was run: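 Human CYP2D6 (5 nM) with 30 uM Luciferin-ME EGE (at Km) in 100 mM KPO4, compound preincubated 10 min, then NADPH regeneration system for 60 min at room temperature. Luciferin read by luminescence; normalized to 1.43 uM quinidine.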
# [6] = target: Cytochrome P450 2C19 (Homo sapiens) (UniProt P33261); assay: qHTS Assay for Inhibitors and Substrates of Cytochrome P450 2C19 (AID 899); settings: recombinant CYP2C19, luciferin-H EGE luminescence; series mostly up to 57.1 µM; also: nearly all actives have a fitted effect of over 60% in size; also: potency is read from the fitted curve at half-maximal effect
# Cytochrome P450 2C19 (Homo sapiens), sequence (P33261 whole entry, looked up): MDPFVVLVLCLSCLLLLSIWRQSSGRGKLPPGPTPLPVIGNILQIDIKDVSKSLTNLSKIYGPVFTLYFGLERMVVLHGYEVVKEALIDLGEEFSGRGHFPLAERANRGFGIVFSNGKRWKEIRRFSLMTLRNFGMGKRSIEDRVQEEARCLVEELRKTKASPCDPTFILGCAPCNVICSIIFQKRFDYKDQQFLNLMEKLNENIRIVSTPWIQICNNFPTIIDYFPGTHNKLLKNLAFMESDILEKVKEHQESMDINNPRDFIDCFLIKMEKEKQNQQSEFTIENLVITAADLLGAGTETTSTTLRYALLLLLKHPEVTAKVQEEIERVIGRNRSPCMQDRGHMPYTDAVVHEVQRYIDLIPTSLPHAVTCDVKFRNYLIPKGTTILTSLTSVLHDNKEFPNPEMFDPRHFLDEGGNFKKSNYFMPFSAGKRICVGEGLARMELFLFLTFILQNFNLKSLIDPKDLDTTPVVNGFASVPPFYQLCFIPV
# How it was run: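 5 nM human CYP2C19 with 10uM Luciferin-H EGE (at KM) in 50mM KPO4, compound preincubated 10 min at 37C, then NADPH regeneration for 60 min at 37C. Luciferin read by luminescence after detection reagent; normalized to 57uM ketoconazole as full inhibition.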
# [7] = Cellular Toxicity (caspase-3) HepG2 (AID 654); settings: HepG2 caspase-3 activation, luminescence, 0% = DMSO only, 100% = tamoxifen; series mostly up to 92.2 µM;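 also: cells exposed to compound for 16 hours before reading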
# How it was run: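 Cells plated 5 hr at 37 °C, compound added, incubated 16 hr at 37 °C. Caspase-Glo 3/7 reagent followed, 20 min at room temperature, then luminescence read. Activation scored as signal increase; AC50 from Hill fit.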
# [8] = Cellular Toxicity (caspase-3) Jurkat (AID 655); settings: Jurkat caspase-3 activation, luminescence, DMSO = 0%, tamoxifen = 100%; series mostly up to 92.2 µM;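 also: cells exposed to compound for 16 h at 37 °C before reading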
# How it was run: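 Jurkat cells (5000/well) in complete medium exposed 16 h at 37 C; caspase-3/7 activity read by Caspase-Glo luminescence after 20 min at room temperature. Normalized to DMSO and 100 uM tamoxifen; AC50 from Hill fits.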
# [9] = Cellular Toxicity (caspase-3) HUV-EC-C (AID 656); settings: HUV-EC-C cells, caspase-3 activation (apoptosis), vehicle = 0, 100 µM tamoxifen = 100%; series mostly up to 92.2 µM
# How it was run: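 HUV-EC-C cells (1000/well) in complete medium, compound-treated 16 h at 37 °C; caspase-3/7 activity read by Caspase-Glo 3/7 luminescence. Normalized to DMSO (basal) and 100 uM tamoxifen (100%); AC50 from Hill-equation concentration-response fits.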
# [10] = Cellular Toxicity (caspase-3) SHSY5Y (AID 657); settings: SH-SY5Y caspase-3 activation, DMSO zero, 10 µM staurosporine = 100%; series mostly up to 91.7 µM
# How it was run: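 SH-SY5Y human neuroblastoma cells, 1500/well, exposed to compound for 16 hours at 37 °C in complete medium. Caspase-3/7 activity read by Caspase-Glo luminescence after 1 hr at room temperature, normalized to DMSO and 10 uM staurosporine; AC50 from Hill fit.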
# [11] = Cellular Toxicity (caspase-3) BJ (AID 658); settings: BJ fibroblasts, luminescence, normalized: DMSO 0%, staurosporine 100%; series mostly up to 91.7 µM
# How it was run: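 BJ human foreskin fibroblasts, 1000 cells/well, treated 16 hours at 37 °C in complete medium; caspase 3/7 activity by Caspase-Glo luminescence after 1 hr at room temperature. Normalized to DMSO and 10 uM staurosporine; AC50 from Hill fits.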
# [12] = Cellular Toxicity (caspase-3) MRC-5 (AID 659); settings: MRC-5 cells, luminescence, normalized: DMSO 0%, 10 µM staurosporine 100%; series mostly up to 91.7 µM
# How it was run: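 MRC-5 human normal lung fibroblasts, 1500 cells/well, treated 16 h at 37 °C in complete medium. Caspase 3/7 measured by Caspase-Glo luminescence after 1 h at room temperature. Normalized to DMSO and 10 uM staurosporine; AC50 from Hill fit.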
# [13] = Cellular Toxicity (caspase-3) Mesangial (AID 660); settings: mesangial cells, normalized: DMSO 0%, 100 µM tamoxifen 100%; series mostly up to 91.7 µM
# How it was run: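 Mesangial cells, 1000/well, 5 h settle at 37 °C; compound 16 h, 37 °C; Caspase-Glo 3/7 reagent 20 min RT; luminescence. Norm.: DMSO = 0%, tamoxifen 100 uM = 100%. AC50, Hill fit.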
# [14] = Cellular Toxicity (caspase-3) SK-N-SH (AID 661); settings: SK-N-SH caspase-3 activation, qHTS, DMSO as zero, staurosporine as full; series mostly up to 91.7 µM
# How it was run: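 Human neuroblastoma SK-N-SH, 1500 cells/well, 5 hr pre-incubation, then compound 16 hr, 37 °C. Caspase-Glo 3/7 reagent, 1 hr RT, luminescence. Norm. to DMSO/10 uM staurosporine; Hill-fit AC50.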
# [15] = Cellular Toxicity (caspase-3) H-4-II-E (AID 663); settings: H-4-II-E rat hepatoma, scaled: DMSO 0%, 100 µM tamoxifen 100%; series mostly up to 92.2 µM;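 also: cells exposed to compound for 16 hr before readout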
# How it was run: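 Rat hepatoma H-4-II-E cells (1500/well) plated 5 hr, then exposed to compound titrations for 16 hr at 37 °C. Caspase-Glo 3/7 luminescence read after 20 min at RT; data normalized to DMSO and 100 uM tamoxifen, AC50 from Hill fits.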
# [16] = Cellular Toxicity (caspase-3) Hek293 (AID 664); settings: HEK293 caspase-3 activation, DMSO = 0%, 100 µM tamoxifen = 100%; series mostly up to 92.2 µM;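 also: cells exposed to compound for 16 h at 37 °C before readout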
# How it was run: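 Cells plated, 5 hr at 37 °C; compounds added; 16 hr at 37 °C; Caspase-Glo 3/7 reagent, 20 min RT; luminescence read. Activation expressed relative to DMSO and 100 uM tamoxifen, AC50 by Hill model.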
# [17] = Cellular Toxicity (caspase-3) N2a (AID 665); settings: N2a cells, luminescence, normalized: DMSO 0%, 10 µM staurosporine 100%; series mostly up to 92.2 µM;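 also: compound exposure lasted 16 h at 37 °C before readout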
# How it was run: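 N2a cells, 1500/well, 5 h settle at 37 °C; cpd 16 h, 37 °C; Caspase-Glo 3/7, 1 h RT; luminescence. Norm: DMSO = 0, 10 uM staurosporine = 100%. AC50, Hill fit.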
# [18] = Cellular Toxicity (caspase-3) NIH 3T3 (AID 666); settings: NIH 3T3 caspase-3 activation, apoptosis/toxicity, 0% DMSO, 100% is 100 µM tamoxifen; series mostly up to 92.2 µM;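 also: caspase signal read after 16 h compound exposure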
# How it was run: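 Luminescence from aminoluciferin released by caspase-3/7 cleavage of a peptide substrate served as read-out. Mouse fibroblast NIH 3T3 cells were exposed to compounds over a concentration range for 16 hours, and AC50 values came from standard Hill modelling.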
# [19] = Cellular Toxicity (caspase-3) Renal Proximal Tubule (AID 667); settings: renal proximal tubule cells, primary cells freshly taken from rat, solvent-only wells 0%, staurosporine 100%; series mostly up to 91.7 µM;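 also: cells exposed to compound for 16 hours at 37 °C before detection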
# How it was run: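 Freshly isolated primary rat kidney proximal tubule cells, 1000/well, treated 16 hr at 37 °C, then Caspase-Glo 3/7 luminescence after 1 hr. Normalized to DMSO and 10 uM staurosporine; AC50 from Hill fit.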
# [20] = target: Guanine nucleotide-binding protein G(i) subunit alpha-1 (Homo sapiens) (UniProt P63096); assay: qHTS Assay for Inhibitors of RGS12 GoLoco Motif Activity (Green Fluorophore) (AID 879); settings: Galphai1/FITC-RGS12 GoLoco peptide, fluorescence polarization; series mostly up to 57.1 µM;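 also: negative values mean loss of peptide binding seen as reduced polarization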
# Guanine nucleotide-binding protein G(i) subunit alpha-1 (Homo sapiens), sequence (P63096 whole entry, looked up): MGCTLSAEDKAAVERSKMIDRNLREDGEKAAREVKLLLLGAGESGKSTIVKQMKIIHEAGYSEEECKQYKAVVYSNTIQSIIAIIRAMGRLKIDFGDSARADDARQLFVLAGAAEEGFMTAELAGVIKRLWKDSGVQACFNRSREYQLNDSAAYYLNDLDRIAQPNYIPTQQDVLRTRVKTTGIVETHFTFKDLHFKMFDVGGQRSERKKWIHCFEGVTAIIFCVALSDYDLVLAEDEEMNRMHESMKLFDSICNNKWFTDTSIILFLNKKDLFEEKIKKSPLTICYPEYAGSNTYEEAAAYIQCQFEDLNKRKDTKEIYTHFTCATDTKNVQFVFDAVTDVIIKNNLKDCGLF
# How it was run: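 Fluorescence polarization assay: 50 nM Gαi1 with 10 nM FITC-labeled RGS12 GoLoco peptide in 10 mM Tris pH 7.5, 150 mM NaCl, 0.1 mM GDP, 0.05% NP40, 10 min at room temperature with compound.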
smiles,measurement,setting,value
CN(N=O)C(=O)N[C@H]1C(O)OC(CO)[C@@H](O)[C@H]1O (stereo not given in full),outcome,[1],inactive
COc1ccc(C(C)=O)c(O)c1,Potency,[2],1.26 µM (active)
same,outcome,[3],inactive
COc1ccc([C@@H]2CNC(=O)C2)cc1OC1CCCC1,Potency,[4],inactive
same,outcome,[3],inactive
same,Potency,[5],inactive
same,Potency,[6],inactive
c1coc(CNc2ncnc3nc[nH]c23)c1,outcome,[1],inactive
Cc1cc(O)c2c(c1)C(=O)c1cccc(O)c1C2=O,outcome,[7],inactive
same,outcome,[8],inactive
same,outcome,[9],inactive
same,outcome,[10],inactive
same,outcome,[11],inactive
same,outcome,[12],inactive
same,outcome,[13],inactive
same,outcome,[14],inactive
same,outcome,[15],inactive
same,outcome,[16],inactive
same,outcome,[17],inactive
same,outcome,[18],inactive
same,outcome,[19],inactive
O=C(O)C=Cc1ccc(Cn2ccnc2)cc1,outcome,[1],inactive
same,outcome,[3],inactive
same,Potency,[5],0.0794 µM (active)
CCN1CCN(C(=O)N[C@H](C(=O)N[C@@H]2C(=O)N3C(C(=O)O)=C(CSc4nnnn4C)CS[C@@H]23)c2ccc(O)cc2)C(=O)C1=O,outcome,[1],inactive
CN1[C@H]2CC(OC(=O)[C@@H](CO)c3ccccc3)C[C@H]1[C@H]1O[C@H]12 (stereo not given in full),outcome,[1],inactive
COc1ccc2c(c1OC)C(=O)OC2[C@H]1c2c(cc3c(c2OC)OCO3)CCN1C (stereo not given in full),outcome,[1],inactive
same,outcome,[20],inactive
same,outcome,[3],inactive
same,Potency,[5],15.8 µM (active)
same,Potency,[6],1.26 µM (active) and 316 nM (active) and 398 nM (active)
C[C@@]12C(=O)OC(=O)[C@@]1(C)C1CCC2O1,Potency,[2],inactive
COC(=O)C1C2CC3c4[nH]c5cc(OC)ccc5c4CCN3CC2CC(OC(=O)c2cc(OC)c(OC)c(OC)c2)C1OC (stereo not given),outcome,[3],inactive
CN(C)CC[C@H](c1ccc(Cl)cc1)c1ccccn1,outcome,[1],inactive
same,outcome,[20],inactive
same,Potency,[4],inactive
CCOC(=O)C1=C(C)NC(=S)NC1c1cccc(O)c1 (stereo not given),outcome,[3],inactive
CC(C)[C@H](CO)Nc1nc(Nc2cccc(Cl)c2)c2ncn(C(C)C)c2n1,outcome,[1],inactive
Oc1cc2c(cc1O)C1c3ccc(O)c(O)c3OCC1(O)C2 (stereo not given),outcome,[3],inactive
Cc1ccc(O)c(C(CCN(C(C)C)C(C)C)c2ccccc2)c1 (stereo not given),Potency,[2],inactive
O=c1c(O)c(-c2ccc(O)c(O)c2)oc2cc(O)ccc12,outcome,[1],inactive
same,Potency,[4],20 µM (active)
same,Potency,[2],39.8 µM (active)
same,outcome,[3],inactive
same,Potency,[5],inactive
same,Potency,[6],inactive
OCC(O)C(O)C(O)CO (stereo not given),Potency,[2],inactive
Nc1nc2c(c(=O)[nH]1)N(C=O)[C@H](CNc1ccc(C(=O)N[C@@H](CCC(=O)O)C(=O)O)cc1)CN2,outcome,[1],inactive
COc1cc2c(cc1O)CCC1C2CC[C@@]2(C)C1CC[C@@H]2O (stereo not given in full),outcome,[1],inactive
CC(Oc1ccc(O)cc1)(P(=O)(O)O)P(=O)(O)O,outcome,[1],inactive
